# High-throughput results deposited in PubChem BioAssay by several laboratories.
# CYP2C19 act = human CYP2C19 activators, primary screen, biochemical, luminescence; Cytochrome P450 2C19 (Homo sapiens), P33261; AID 1025, 2008; recombinant CYP2C19, luciferin-H EGE luminescence; stronger effect = higher value; 0 = fully inhibited enzyme, 1 = untreated enzyme; activation factor at 5 µM; 96,000 tested, under 10 active;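 active = activation factor of at least 2 at 5 µM in the primary screen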;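 note: 0 = wells with 2.5 mM tranylcypromine and 1 = vehicle-only wells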
# sEH inhibitor = soluble epoxide hydrolase inhibitors, primary screen, biochemical, human sEH; recombinant human sEH enzymatic activity assay; inhibition, % at 2 µM; 91,000 tested, 0.34% active; in the data active = inhibition above about 80%
# CYP2C9 inhib = blockers of cytochrome P450 2C9 activity – biochemical, luminescence, ADME assay, primary screen; P11712; CYP2C9 Supersomes, luciferin-H conversion; inhibition, % at 5 µM; 96,000 tested, 20% active; AID 777, 2007;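 active = blocking of liver enzyme CYP2C9 beyond about 50% at 5 µM, limit read from the data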
# CYP2C19 inh = blockers of cytochrome P450 2C19 activity – biochemical, luminescence, ADME assay, primary screen | inhibition, % at 5 µM | CYP2C19 Supersomes, luciferin-H EGE luminescence, 30 min | 96,000 tested, 21% active | P33261;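 active = CYP2C19 inhibition above a set limit at 5 µM in the primary screen, cut at about 50% in these data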;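 note: plate controls were negative control wells for no effect and 2.5 mM tranylcypromine positive control for full effect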
# sEH act = soluble epoxide hydrolase activators, primary screen, biochemical, human sEH. Bifunctional epoxide hydrolase 2 (Homo sapiens), P34913. purified human sEH enzymatic activity, activator screen. activation, % at 2 µM. 91,000 tested, 0.04% active; in the data active = activation above about 37%
# CYP2C9 act = human CYP2C9 activators, primary screen, biochemical, luminescence; 96,000 tested, 1.4% active; activation factor at 5 µM; recombinant CYP2C9, luciferin-H conversion; stronger effect = higher value; factor 1 = untreated enzyme, 0 = blocked; Cytochrome P450 2C9 (Homo sapiens), P11712;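 active = activation factor of 2 or more for CYP2C9 at a 5 µM dose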;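 note: 0 = sulfaphenazole-blocked wells and 1 = vehicle-only wells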
# An asterisk follows results filed as active; x = not tested or not shown. A selection: hits, their analogues and other compounds. The true share with any hit is near 27%.
SMILES,CYP2C19 act,sEH inhibitor,CYP2C9 inhib,CYP2C19 inh,sEH act,CYP2C9 act
COc1ccc(NC(C)=O)cc1NC(=O)CCn1c(=O)sc2ccccc21,x,-1.0,x,x,1.6,x
COc1ccc(S(=O)(=O)NCCc2ccc(F)cc2)cc1,0,6.4,37.6,99.5*,-6.3,0.6
O=C(c1cccc(F)c1)N1CCN(c2cccc(C(F)(F)F)c2)CC1,0.1,12.9,81.3*,88.1*,-11.8,0.2
Cc1ccc(NC(=O)N(CCCN2CCOCC2)Cc2cccs2)cc1C,0.4,-9.3,52.9*,63.4*,7.6,0.5
COc1ccc(OC)c(C(=O)CSc2nc3c(c(=O)n(C)c(=O)n3C)n2C(C)C)c1,0.6,0.0,54.1*,44.7,-0.1,0.5
